The campaign covered roughly 310,000 compounds. About 14,000 (4.5%) showed an effect of 50% or more. The effect is printed as a negative number. Shown is part of a subset that was picked to be rich in strong results.
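Further: peak tail current of the secondary pulse compared with the same well before compound.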

The target in the assay is human ether-à-go-go-related gene (hERG) potassium channel (human, UniProt Q12809). Briefly: primary screen, population patch clamp on CHO cells stably expressing hERG; higher = less effect of the substance.
Chain of human ether-à-go-go-related gene (hERG) potassium channel (Q12809 whole entry, looked up): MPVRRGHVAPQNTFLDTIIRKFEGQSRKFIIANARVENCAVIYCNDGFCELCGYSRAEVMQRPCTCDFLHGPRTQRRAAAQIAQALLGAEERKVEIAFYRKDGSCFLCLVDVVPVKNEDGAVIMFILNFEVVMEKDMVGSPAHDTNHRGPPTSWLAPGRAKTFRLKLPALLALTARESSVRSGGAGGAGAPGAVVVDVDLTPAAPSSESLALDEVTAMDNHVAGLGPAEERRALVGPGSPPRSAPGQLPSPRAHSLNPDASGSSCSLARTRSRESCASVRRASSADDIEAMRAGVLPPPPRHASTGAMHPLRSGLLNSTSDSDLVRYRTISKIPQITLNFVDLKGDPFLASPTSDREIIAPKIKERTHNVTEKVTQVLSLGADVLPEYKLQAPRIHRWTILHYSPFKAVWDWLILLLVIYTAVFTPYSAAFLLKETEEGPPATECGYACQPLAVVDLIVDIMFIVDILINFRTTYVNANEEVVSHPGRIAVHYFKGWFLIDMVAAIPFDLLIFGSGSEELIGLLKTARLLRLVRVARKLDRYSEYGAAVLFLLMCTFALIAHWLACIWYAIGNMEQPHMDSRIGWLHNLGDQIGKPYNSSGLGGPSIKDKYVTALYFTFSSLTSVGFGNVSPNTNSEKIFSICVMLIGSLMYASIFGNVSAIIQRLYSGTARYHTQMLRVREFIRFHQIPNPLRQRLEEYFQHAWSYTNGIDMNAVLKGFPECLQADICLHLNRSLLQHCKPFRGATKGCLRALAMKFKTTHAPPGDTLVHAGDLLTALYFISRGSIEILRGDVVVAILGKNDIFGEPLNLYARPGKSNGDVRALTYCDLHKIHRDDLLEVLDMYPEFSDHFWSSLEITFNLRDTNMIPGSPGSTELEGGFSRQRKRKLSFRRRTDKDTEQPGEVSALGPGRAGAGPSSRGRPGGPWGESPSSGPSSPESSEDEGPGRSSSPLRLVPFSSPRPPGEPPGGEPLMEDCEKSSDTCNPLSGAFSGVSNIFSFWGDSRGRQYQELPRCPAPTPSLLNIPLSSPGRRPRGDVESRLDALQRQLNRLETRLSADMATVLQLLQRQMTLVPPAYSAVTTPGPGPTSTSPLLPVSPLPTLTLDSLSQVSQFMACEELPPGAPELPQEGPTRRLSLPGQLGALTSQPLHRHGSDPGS
In the case of `Cc1c(C(=O)OCC(=O)N(C)CC(=O)Nc2ccc(F)cc2)oc2ccccc12`, the “hERG current change (%, negative = inhibition) at 10uM” value is reported as 14.3%.
Regarding `Cc1ccc(C)c(N2CC(O)(c3cccs3)[N+]3=C2CCCC3)c1.[Br-]` (stereo not shown), the “hERG current change (%, negative = inhibition) at 10uM” value is -23%.
For `Cc1ccc(CN2CCN(CC(=O)NC(C)CCc3ccccc3)C2=O)cc1` (stereo not shown), the “hERG current change (%, negative = inhibition) at 10uM” value was -20.6%.
For `CCCNC(=O)Cn1c(=O)oc2cc(S(=O)(=O)N3CCCC3)ccc21`, the “hERG current change (%, negative = inhibition) at 10uM” value amounted to 11.9%.
To `Cc1cc(C(=O)NNC(=S)Nc2ccccc2C)cs1` belongs 18.8%.
In the case of `CN(C)CCN(C(=O)C1CCCCC1)c1nc2cc3c(cc2s1)OCO3.Cl`, the “hERG current change (%, negative = inhibition) at 10uM” value is -9.7%.
To `CCOP(=O)(OCC)/C(C#N)=C/c1ccc(Br)cc1` belongs -13.5%; to `CCc1cccc(C)c1NC(=S)NCC(c1cccnc1)N1CCOCC1` (stereo not shown), -14.3%; to `CCOCCCN(C)C1CCN(C(=O)c2oc3ccccc3c2NC(=O)COc2cccc(C)c2)CC1`, -82.2%.
To `COC(=O)c1ccccc1S(=O)(=O)N1CCC(C(=O)OC(C)C(=O)Nc2ccc(NC(C)=O)cc2)CC1` (stereo not shown) belongs -14.6%; to `Cc1cc(NC(=O)Nc2cc(F)ccc2F)no1`, 17.7%; to `COc1cc(N)ccc1NC(=O)c1cc2ccccc2o1`, 13.1%.
To `CC(C)(C)Nc1nc(-c2ccccn2)nc2ccccc12` belongs -69.8%.
On to `Cc1nc2cc(-c3ccc(Cl)cc3)nn2c(C)c1CCC(=O)NC(C)c1ccc2c(c1)OCCO2` (stereo not shown), for which the “hERG current change (%, negative = inhibition) at 10uM” value is listed as -23.8%.
For `CCOC(=O)CN(C(=O)CSc1nnc(-c2ccc(OC)c(OC)c2)o1)c1ccc(F)cc1`, the “hERG current change (%, negative = inhibition) at 10uM” value is recorded as -49.6%.
`COc1ccc(NC(=O)CSc2nc3ccccc3c(=O)n2C)cc1`: the “hERG current change (%, negative = inhibition) at 10uM” value is listed as 4.53%.
In the case of `Cc1cc(C)n(-c2ccc(C(=O)N3CCN(c4ccccn4)CC3)cc2)n1`, the “hERG current change (%, negative = inhibition) at 10uM” value was -32.5%.
Regarding `CC(NC(=O)CSC1=NCCS1)c1ccccc1` (stereo not shown), the “hERG current change (%, negative = inhibition) at 10uM” value is given as 14.3%.
As to `CCCCCNCc1ccc(OCc2ccc(Cl)nc2)c(OC)c1`, the “hERG current change (%, negative = inhibition) at 10uM” value is on record as -45.8%.
Consider `CCc1ccc(NC2=NCC(c3ccccc3)S2)cc1` (stereo not shown), for which the “hERG current change (%, negative = inhibition) at 10uM” value is on record as -17.5%.
In the case of `O=c1cc(CSc2ccccn2)c2ccccc2[nH]1`, the “hERG current change (%, negative = inhibition) at 10uM” value is recorded as 9.52%.
For the molecule `CC1(C)C2C/C(=N\O)C(C)(/[N+]([O-])=C/c3cccc([N+](=O)[O-])c3)CC21` (stereo not shown), the “hERG current change (%, negative = inhibition) at 10uM” value came to -10.7%.
In the case of `CCn1cc(C(=O)NCCCN2CCC(C)CC2)c(=O)c2cc(S(=O)(=O)N(C)C3CCCCC3)ccc21`, the “hERG current change (%, negative = inhibition) at 10uM” value was -80%.
To `COc1ccc(NC(=O)C2CCCN2S(=O)(=O)c2ccc3c(c2)CCC(=O)N3)cc1Cl` (stereo not shown) belongs -27.8%.
Consider `OCCSc1nc(-c2ccccc2)nc2c1CCC2`, for which the “hERG current change (%, negative = inhibition) at 10uM” value turned out to be -12%.
To `COc1cccc(-n2c(CN3CCN(c4ccccn4)CC3)nc3ccc([N+](=O)[O-])cc3c2=O)c1` belongs -40%; to `CC1CCN(CC(O)COc2ccc(OCC(O)CN3CCC(C)CC3)cc2)CC1` (stereo not shown), 3.84%; to `C/C=C(/C)C(=O)Nc1cccc(C2=NOC3(C2)C[C@@H](C(N)=O)N(C(=O)CCCCC)C3)c1` (stereo partly shown), -40.1%.
To `O=C(COc1ccc(Cl)cc1)NNC(=O)CSc1nncs1` belongs 8.43%; to `CN1CCN(c2ccc(S(=O)(=O)N3CCCCC3)cc2NC(=O)COc2ccc([N+](=O)[O-])cc2)CC1`, -34.3%.
With `O=C(Nc1cccc(Cl)c1)OC1CCCCc2cccnc21` (stereo not shown), the “hERG current change (%, negative = inhibition) at 10uM” value is listed as 4.75%.
To `Cc1ccc(P(=O)(OCCN2CCOCC2)C(C)(C)C)o1` (stereo not shown) belongs -4.4%.
Consider `Cc1ccc(C)c(NC(=S)NNC(=O)c2csc3c2CCC(C)C3)c1` (stereo not shown), for which the “hERG current change (%, negative = inhibition) at 10uM” value is listed as 3.17%.
To `CCOCCn1c(CN2CCN(c3ccc(F)cc3)CC2)nc2c1c(=O)n(C)c(=O)n2C` belongs -56.2%.
Turning to `Cc1ccc(OCC(=O)N2CCN(Cc3ccc4c(c3)OCO4)CC2)cc1C`, the “hERG current change (%, negative = inhibition) at 10uM” value is recorded as -24.6%.
Consider `O=C(Nc1cccc(-c2cccc(Cl)c2)c1)C1CCN(Cc2ccccn2)CC1`, for which the “hERG current change (%, negative = inhibition) at 10uM” value was -77.8%.
To `Cc1ccc(C(=O)C2CN3CCC2CC3)cc1.Cl` (stereo not shown) belongs -37.4%; to `CCN(CC)S(=O)(=O)c1ccc(Oc2ccccc2OC)cc1`, -65.3%; to `CCN(CC)c1ncnnc1-c1ccccc1`, 15.9%.
To `Cc1cnc(NC(=O)C2(c3ccccc3)CC2)s1` belongs 7.07%.
To `Cn1c(CN2CCCC2)nc2cc(NS(=O)(=O)c3ccc(Cl)cc3)ccc21` belongs -61.7%.
As to `CCc1cc2c(=O)n(Cc3ccco3)c(SCC(=O)N3CCCc4ccccc43)nc2s1`, the “hERG current change (%, negative = inhibition) at 10uM” value is recorded as -23.4%.
To `COc1ccccc1N(C)S(=O)(=O)c1ccc(C(=O)NCC2CCCCC2)cc1` belongs -3.05%; to `CCC(/C=C1\Sc2ccc(OC)cc2N1CCO)=C\c1sc2ccc(OC)cc2[n+]1CCO.[Cl-]`, -72.9%; to `O=C(NNC(=O)C1COc2ccccc2O1)c1cccc([N+](=O)[O-])c1` (stereo not shown), -7.35%.
Turning to `Cc1cccc2[nH]c(CN(C)C(=O)CC3C(=O)NCCN3CC(C)(C)C)nc12` (stereo not shown), the “hERG current change (%, negative = inhibition) at 10uM” value is on record as 3.23%.
To `CN1CCN(C(=O)/C(=C/c2ccc(F)cc2)NC(=O)c2ccccc2)CC1` belongs -77.8%.
To `O=C(OCC(=O)N1CCCCCC1)c1cnc(Cl)c(Cl)c1` belongs -2.83%.
For `CCN1CCN(CCCNC(=O)Cn2nc(C)n3nc(-c4ccccc4)cc3c2=O)CC1`, the “hERG current change (%, negative = inhibition) at 10uM” value worked out at -11.1%.
To `CCc1ccc(CNC(=O)c2ccc(NC(=O)C3=CSCCO3)cc2)cc1` belongs -23%; to `CC(CN1CCC(n2nccc2NC(=O)c2ccccc2Cl)CC1)c1ccccc1` (stereo not shown), -68.9%; to `CCc1cc2cc(C(=O)N3CCN(Cc4ccccc4)CC3)sc2s1`, -36.7%.
To `COc1ccc(-c2cc(-c3ccc(F)cc3)nc(N3CCN(C)CC3)n2)cc1` belongs -3.88%; to `O=C1CC(N2CCN(C(c3ccccc3)c3ccccc3)CC2)C(=O)N1` (stereo not shown), -0.687%; to `c1csc(CNc2nc(-c3cccs3)nc3ccccc23)c1`, -6.81%.

These data come from paper PMC4336329 (PLoS ONE, 2015).
